Reference: the supplement of paper PMC11172423
A number with no mark means an inactive call.

Key:
[1] = tested on: Falciformispora senegalensis CBS197.79; assay: growth relative to untreated control; higher = less inhibition, active = 20 or less
Outline: (§1)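 Viability readout used either MTS (2 h, 490 nm) or resazurin (600 nm). Before this, hyphal fragments of M. mycetomatis MM55 or F. senegalensis CBS197.79 in colourless RPMI 1640 with L-glutamine and MOPS (68–72% transmission at 660 nm) had been exposed in 96-well plates to compound at 100 or 25 µM for 7 days at 37 °C. Growth denotes metabolic activity relative to the untreated growth control, with a medium-plus-dye blank subtracted from both.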

[2] = tested on: Madurella mycetomatis MM55; assay: as above
Outline: as §1

N#Cc1ccc(-c2n[nH]c3ccc(-c4n[nH]c(CC(F)(F)F)n4)cc23)cc1
growth ([1]; 25 µM): 94%
growth ([1]; 100 µM): 98.3%
growth ([2]; 25 µM): 109%
growth ([2]; 100 µM): 114%

CCCCCOc1ccc(-c2ccc(-c3ccc(C(=O)N[C@H]4C[C@@H](O)[C@@H](O)NC(=O)[C@@H]5[C@@H](O)[C@@H](C)CN5C(=O)[C@H]([C@@H](C)O)NC(=O)[C@H]([C@H](O)[C@@H](O)c5ccc(O)cc5)NC(=O)[C@@H]5C[C@@H](O)CN5C(=O)[C@H]([C@@H](C)O)NC4=O)cc3)cc2)cc1
growth ([1]; 25 µM): 84.5%
growth ([1]; 100 µM): 67.5%
growth ([2]; 25 µM): 92.9%
growth ([2]; 100 µM): 54.2%

CC(N)CCn1c(Nc2cc(Cl)cc(C(F)(F)F)c2)nc2cnc(NC(C)(C)C)nc21 (centres undefined)
growth ([1]; 25 µM): 19.4% (active)
growth ([1]; 100 µM): 12.8% (active)
growth ([2]; 25 µM): 6.25% (active)
growth ([2]; 100 µM): 5.86% (active)

Fc1ccc([C@@H]2CCNC[C@H]2COc2ccc3c(c2)OCO3)cc1
growth ([1]; 25 µM): 101%
growth ([1]; 100 µM): 15.3% (active)
growth ([2]; 25 µM): 5.94% (active)
growth ([2]; 100 µM): 3.06% (active)

C[C@]1(c2nc3c(C(N)=O)cccc3[nH]2)CCCN1
growth ([1]; 25 µM): 95.9%
growth ([1]; 100 µM): 93.8%
growth ([2]; 25 µM): 130%
growth ([2]; 100 µM): 87.6%

CN1CCC(N2CCC(NC(=O)c3cc4c(F)cccc4s3)CC2)CC1
growth ([1]; 25 µM): 91.4%
growth ([1]; 100 µM): 15.5% (active)
growth ([2]; 25 µM): 131%
growth ([2]; 100 µM): 46.6%

N#Cc1c(N)nc(NC2CC2)nc1N
growth ([1]; 25 µM): 99.7%
growth ([1]; 100 µM): 92.9%
growth ([2]; 25 µM): 91.3%
growth ([2]; 100 µM): 95.4%

NC(=O)C(c1ccccc1)(c1ccccc1)[C@@H]1CCN(CCc2ccc3c(c2)CCO3)C1
growth ([1]; 25 µM): 95.3%
growth ([1]; 100 µM): 97.9%
growth ([2]; 25 µM): 106%
growth ([2]; 100 µM): 79.1%

CCN(CCO)CCCC(C)Nc1ccnc2cc(Cl)ccc12 (centres undefined)
growth ([1]; 25 µM): 109%
growth ([1]; 100 µM): 105%
growth ([2]; 25 µM): 85.1%
growth ([2]; 100 µM): 78.2%

OCCN1CCN(CCCN2c3ccccc3Sc3ccc(C(F)(F)F)cc32)CC1
growth ([1]; 25 µM): 1.11% (active)
growth ([1]; 100 µM): 8.28% (active)
growth ([2]; 25 µM): 3.76% (active)
growth ([2]; 100 µM): 3.71% (active)

Clc1cccc2cnsc12
growth ([1]; 25 µM): 96.1%
growth ([1]; 100 µM): 86.1%
growth ([2]; 25 µM): 125%
growth ([2]; 100 µM): 68.5%

COc1ccc(-c2nn3c(-c4ccco4)nnc3s2)cc1OC
growth ([1]; 25 µM): 104%
growth ([1]; 100 µM): 96%
growth ([2]; 25 µM): 97%
growth ([2]; 100 µM): 55.2%

COc1ccc(CCN(C)CCCC(C#N)(c2ccc(OC)c(OC)c2)C(C)C)cc1OC (centres undefined)
growth ([1]; 25 µM): 110%
growth ([1]; 100 µM): 98.5%
growth ([2]; 25 µM): 76.9%
growth ([2]; 100 µM): 98.8%

C[C@H]1c2cccc(O)c2C(=O)C2=C(O)[C@]3(O)C(O)=C(C(N)=O)C(=O)[C@@H](N(C)C)[C@@H]3[C@@H](O)[C@@H]21
growth ([1]; 25 µM): 108%
growth ([1]; 100 µM): 108%
growth ([2]; 25 µM): 63.1%
growth ([2]; 100 µM): 91.7%

NC1(c2ccc(-c3nc4ccn5c(O)nnc5c4cc3-c3ccccc3)cc2)CCC1
growth ([1]; 25 µM): 104%
growth ([1]; 100 µM): 14% (active)
growth ([2]; 25 µM): 79.3%
growth ([2]; 100 µM): 3.13% (active)

OCCN1CCc2nc(NCc3ccc(F)cc3F)nc(NC34CC(C3)C4)c2CC1
growth ([1]; 25 µM): 69.4%
growth ([1]; 100 µM): 19.8% (active)
growth ([2]; 25 µM): 32.2%
growth ([2]; 100 µM): 5.18% (active)

Cc1ccccc1-c1noc(-c2ccccc2)n1
growth ([1]; 25 µM): 92.9%
growth ([1]; 100 µM): 86.5%
growth ([2]; 25 µM): 93.4%
growth ([2]; 100 µM): 60.5%

CN[C@@H]1[C@H](O)[C@H](NC)[C@H]2O[C@@]3(O)C(=O)C[C@@H](C)O[C@H]3O[C@@H]2[C@H]1O
growth ([1]; 25 µM): 105%
growth ([1]; 100 µM): 102%
growth ([2]; 25 µM): 99.5%
growth ([2]; 100 µM): 71.3%

CCOc1ccc(-c2ccnc(Nc3cncc(OC)c3)n2)cc1C#N
growth ([1]; 25 µM): 100%
growth ([1]; 100 µM): 86.8%
growth ([2]; 25 µM): 88.5%
growth ([2]; 100 µM): 68.7%

NC(=O)c1nc(F)cnc1O
growth ([1]; 25 µM): 114%
growth ([1]; 100 µM): 102%
growth ([2]; 25 µM): 83.1%
growth ([2]; 100 µM): 84.1%

FC(F)(F)c1cc(Nc2nc3cnc(NCC4CC4)nc3n2C2CCNCC2)cc(C(F)(F)F)c1
growth ([1]; 25 µM): 81.9%
growth ([1]; 100 µM): 20.9%
growth ([2]; 25 µM): 34.1%
growth ([2]; 100 µM): 5.31% (active)

O=C(Nc1ncccc1O)c1ccc(N2CCOCC2)nc1
growth ([1]; 25 µM): 90%
growth ([1]; 100 µM): 81.4%
growth ([2]; 25 µM): 92.8%
growth ([2]; 100 µM): 95.8%

COCC[C@H](NC(=O)c1cc2ccc(C(F)(F)F)cc2[nH]1)c1ccccc1
growth ([1]; 25 µM): 95.1%
growth ([1]; 100 µM): 92.9%
growth ([2]; 25 µM): 30.3%
growth ([2]; 100 µM): 52.2%

Nc1nc2ccccc2n1CC(O)c1ccc(Cl)cc1Cl (centres undefined)
growth ([1]; 25 µM): 82.1%
growth ([1]; 100 µM): 30.8%
growth ([2]; 25 µM): 95.4%
growth ([2]; 100 µM): 6.46% (active)

COc1ccc(-n2nc(C)c3c2NC(=O)CC3c2ccccc2OCc2ccc(F)cc2)cc1 (centres undefined)
growth ([1]; 25 µM): 82.5%
growth ([1]; 100 µM): 77.9%
growth ([2]; 25 µM): 41.5%
growth ([2]; 100 µM): 52.4%

Cc1nc2ccccn2c1C1(O)C(=O)Nc2c(Cl)cc(Cl)cc21 (centres undefined)
growth ([1]; 25 µM): 101%
growth ([1]; 100 µM): 118%
growth ([2]; 25 µM): 99.3%
growth ([2]; 100 µM): 111%

NC(=O)N1CCC(CC(=O)N2CCC([C@H]3c4ncc(Br)cc4CCc4cc(Cl)cc(Br)c43)CC2)CC1
growth ([1]; 25 µM): 105%
growth ([1]; 100 µM): 101%
growth ([2]; 25 µM): 3.17% (active)
growth ([2]; 100 µM): 11.2% (active)

O=C(NC1(CO)CCOCC1)c1cc2ccc(C(F)(F)F)cc2[nH]1
growth ([1]; 25 µM): 89.7%
growth ([1]; 100 µM): 82.1%
growth ([2]; 25 µM): 83.9%
growth ([2]; 100 µM): 72.9%

CCC(CC)COC(=O)[C@H](C)NP(=O)(OC[C@H]1O[C@@](C#N)(c2ccc3c(N)ncnn23)[C@H](O)[C@@H]1O)Oc1ccccc1 (some centres undefined)
growth ([1]; 25 µM): 109%
growth ([1]; 100 µM): 96.3%
growth ([2]; 25 µM): 95.1%
growth ([2]; 100 µM): 85.7%

CC(C)N1CCN(c2ccc(OC[C@H]3CO[C@](Cn4cncn4)(c4ccc(Cl)cc4Cl)O3)cc2)CC1
growth ([1]; 25 µM): 20.1%
growth ([1]; 100 µM): 7.6% (active)
growth ([2]; 25 µM): 3.57% (active)
growth ([2]; 100 µM): 2.95% (active)

CCC1=C(c2ccc(C)cc2)S(=O)(=O)N=C1N1CCC(C(=O)NCCN2CCCCC2C)CC1 (centres undefined)
growth ([1]; 25 µM): 86.3%
growth ([1]; 100 µM): 88.6%
growth ([2]; 25 µM): 88%
growth ([2]; 100 µM): 81.9%

CC[C@H](C)[C@@H]1NC(=O)c2csc(n2)[C@H]([C@@H](C)CC)NC(=O)c2csc(n2)CNC(=O)c2nc1oc2C
growth ([1]; 25 µM): 83.8%
growth ([1]; 100 µM): 100%
growth ([2]; 25 µM): 64.4%
growth ([2]; 100 µM): 44.8%

Nc1nc(Nc2ccc3c(c2)CC[C@@H](N2CCCC2)CC3)nn1-c1cc2c(nn1)-c1ccccc1CCC2
growth ([1]; 25 µM): -3.21% (active)
growth ([1]; 100 µM): 5.2% (active)
growth ([2]; 25 µM): 4.07% (active)
growth ([2]; 100 µM): 4.45% (active)

O=C1NCCN1CCN1CCC(c2cn(-c3ccc(F)cc3)c3ccc(Cl)cc23)CC1
growth ([1]; 25 µM): 7.42% (active)
growth ([1]; 100 µM): 19.4% (active)
growth ([2]; 25 µM): 5.95% (active)
growth ([2]; 100 µM): 4.92% (active)

CC(N)CCn1c(Nc2cc(Cl)cc(C(F)(F)F)c2)nc2cnc(NC3CCCC3)nc21 (centres undefined)
growth ([1]; 25 µM): 10.9% (active)
growth ([1]; 100 µM): 17.2% (active)
growth ([2]; 25 µM): 11.2% (active)
growth ([2]; 100 µM): 7.25% (active)

Cc1cc(C(=O)N2CCOc3c(cc(-c4csc5ccccc45)cc3OCCc3ccccn3)C2)n(C)n1
growth ([1]; 25 µM): 90.1%
growth ([1]; 100 µM): 91.1%
growth ([2]; 25 µM): 5.62% (active)
growth ([2]; 100 µM): 87.7%

CO[C@H]1C[C@H](O[C@@H]2/C(C)=C/C[C@@H]3C[C@@H](C[C@]4(CC[C@H](C)[C@@H](C5CCCCC5)O4)O3)OC(=O)[C@@H]3C=C(C)/C(=N/O)[C@H]4OC/C(=C\C=C\[C@@H]2C)[C@]43O)O[C@@H](C)[C@@H]1O
growth ([1]; 25 µM): 97.5%
growth ([1]; 100 µM): 89.3%
growth ([2]; 25 µM): 88.8%
growth ([2]; 100 µM): 111%

COc1ccc(-c2cnc3c(-c4ccccc4)c(-c4ccccc4)nn3c2N)cc1OC
growth ([1]; 25 µM): 93.2%
growth ([1]; 100 µM): 83.3%
growth ([2]; 25 µM): 86.3%
growth ([2]; 100 µM): 70.2%

CN(C)c1cc(NC(=O)CNC(C)(C)C)c(O)c2c1C[C@H]1C[C@H]3[C@H](N(C)C)C(O)=C(C(N)=O)C(=O)[C@@]3(O)C(O)=C1C2=O
growth ([1]; 25 µM): 104%
growth ([1]; 100 µM): 107%
growth ([2]; 25 µM): 69.1%
growth ([2]; 100 µM): 104%

Cc1c(O)cccc1C(=O)N[C@@H](CSc1ccccc1)[C@H](O)CN1C[C@H]2CCCC[C@H]2C[C@H]1C(=O)NC(C)(C)C
growth ([1]; 25 µM): 107%
growth ([1]; 100 µM): 105%
growth ([2]; 25 µM): 83.9%
growth ([2]; 100 µM): 88.2%

CC(CN1c2ccccc2Sc2ccccc21)N(C)C (centres undefined)
growth ([1]; 25 µM): 102%
growth ([1]; 100 µM): 12.8% (active)
growth ([2]; 25 µM): 77.8%
growth ([2]; 100 µM): 3.58% (active)

O=C(NCCCNc1nc(Nc2ccc(N3CCOCC3)cc2)ncc1C1CC1)C1CCC1
growth ([1]; 25 µM): 93.4%
growth ([1]; 100 µM): 95%
growth ([2]; 25 µM): 101%
growth ([2]; 100 µM): 72.1%

c1ccc(Nc2cc(Nc3cc(-c4ccccc4)[nH]n3)nc3ccnn23)cc1
growth ([1]; 25 µM): 67.4%
growth ([1]; 100 µM): 59.7%
growth ([2]; 25 µM): 8.39% (active)
growth ([2]; 100 µM): 10.5% (active)

CC[C@H](NC(=O)c1cc2c(F)cccc2[nH]1)c1ccccc1
growth ([1]; 25 µM): 77.9%
growth ([1]; 100 µM): 99%
growth ([2]; 25 µM): 8.07% (active)
growth ([2]; 100 µM): 5.18% (active)

CC(C)(C)Nc1ncc2nc(Nc3cccc(C(F)(F)F)c3)n(CC3CCNCC3)c2n1
growth ([1]; 25 µM): 92.9%
growth ([1]; 100 µM): 97.2%
growth ([2]; 25 µM): 107%
growth ([2]; 100 µM): 69.3%

C[C@H](Cn1cnc2c(N)ncnc21)OCP(=O)(O)O
growth ([1]; 25 µM): 105%
growth ([1]; 100 µM): 107%
growth ([2]; 25 µM): 89.4%
growth ([2]; 100 µM): 81.3%
